In the library only some 1.7% were active in any assay of this set; here they are far more common.
PABP polyA inh: blocks human PABP binding to poly(A) RNA | P11940 | fluorescence polarization | calls only at 35 µM | 290,000 tested, 1% active;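 also: calls also rest on retests at 20 µM and on dose response follow-up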
EBV gp42 block: blocks Epstein-Barr virus glycoprotein 42 binding | Q1HVG2 | Fluorescence polarization binding assay, mP read-out | inhibition, % (tested at 21.74 µM) | 220,000 tested, 0.42% active | AID 1085; in the data active = inhibition above about 50%
Target sequence (Q1HVG2 whole entry, looked up): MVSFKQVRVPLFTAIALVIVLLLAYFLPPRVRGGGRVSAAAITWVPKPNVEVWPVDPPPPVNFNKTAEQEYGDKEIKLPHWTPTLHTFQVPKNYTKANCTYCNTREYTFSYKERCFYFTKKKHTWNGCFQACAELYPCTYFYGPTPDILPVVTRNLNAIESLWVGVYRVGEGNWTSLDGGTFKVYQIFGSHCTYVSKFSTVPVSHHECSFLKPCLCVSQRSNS
PABP1 MLLE inh: blocks PAM2 peptide binding to the PABP1 MLLE domain | P11940 | GST-MLLE / FITC-PAM2 fluorescence polarization | 360,000 tested, 0.36% active | inhibition, % at 20 µM; in the data active = inhibition above about 35%, passing the limit was not always enough;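 also: plate controls were DMSO wells with GST-MLLE for no effect and wells lacking GST-MLLE protein for full effect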
eIF4H inh: inhibitors of RNA binding by human eIF4H; inhibition, % at 35 µM; AID 2012; Q15056; 290,000 tested, 0.94% active; eIF4H fluorescence polarization binding assay;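 also: calls also rest on retests at 20 µM and on dose response follow-up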
eIF4E 4G PPI: eIF4E/eIF4G interaction inhibition in translation initiation; TR-FRET eIF4E-eIF4GI(517-606) binding, 2 h; inhibition, % at 21.7 µM; 220,000 tested, 0.37% active; P63073+Q04637;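 active = inhibition above about 30%, limit read from the data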;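 also: 0% = full FRET control wells and 100% = background wells lacking eIF4GI fragment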
* = called active by the depositor; i = inactive; ? = inconclusive; . = no result given; + = active, no number; [ ] = remark or other dose. Unless noted, no rule for the calls is given here.

SMILES | PABP polyA inh | EBV gp42 block | PABP1 MLLE inh | eIF4H inh | eIF4E 4G PPI
CCCCNC(=O)/C(=C\c1ccc([N+](=O)[O-])o1)NC(=O)c1ccccc1 | ? | 10 | -23 | ? | 0
Cc1cc(=O)oc2c(CN3CCC(C)CC3)c(O)c(Cl)cc12 | ? | 72* | 51* | ? | -5
C=CCN(CC=C)Cc1cc(=O)oc2cc(C)c(C)cc12 | . | . | -12 | . | .
CN1CCN(c2nc3nonc3nc2N2CCN(C)CC2)CC1 | + | -6 | 25 | 80* | 5
CCCCCCn1c(CN2CCN(CCO)CC2)nc2c1c(=O)n(C)c(=O)n2C | + | -11 | -3 | 103 | 9
COc1ccc(NC(=O)Nc2ccc([N+](=O)[O-])cc2)cn1 | + | . | 58* | 82* | .
O=C(O)c1cccc(Cn2c(Cl)c(/C=N/NC(=O)c3ccccc3)sc2=O)c1 | i | -7 | -105 | -6 | 6
CCc1ccc(S(=O)(=O)Nc2cc(SCC(=O)O)c(O)c3ccccc23)cc1 | i | -10 | 37 | 7 | 5
CC(C)CNc1nc(=S)nc(N(C)C)[nH]1 | i | 3 | 43* | -12 | 5
CC(C)=C(NC(=O)c1ccccc1)C(=O)Nc1ccc(C(=O)O)cc1 | i | -12 | -5 | -1 | 4
Cn1cc(/C=C2\SC(=S)N(NC(=O)c3ccccc3Cl)C2=O)c2ccccc21 | i | 87* | -125 | ? | 8
O=C(CCS(=O)(=O)c1ccc(Br)cc1)NC1CCCCCC1 | i | . | -7 | 64* | .
CCCNC(=O)c1cc(C2CCCN(C(=O)C3CC3)C2)on1 (configuration not stated) | . | . | 2 | . | .
CCNC(=S)Nc1ccc(S(=O)(=O)Nc2cc(C)nc(C)n2)cc1 | i | -11 | 23 | -3 | -3
O=C(CC1SC2=NCCN2C1=O)Nc1ccccc1 (configuration not stated) | i | -1 | -8 | 2 | 3
Cc1nc(Cn2c3ccc(NC(=S)NC4CCCCC4)cc3c(=O)n2C)cs1 | . | . | -1 | . | .
CCCCn1c(=O)[nH]c(=O)c2c1nc(CN(C)Cc1cccc(OC)c1OC)n2CCC | i | . | -4 | 13 | .
CN(C(=O)CSc1nnnn1C)C1(C#N)CCCCC1 | . | . | 0 | . | .
CC1=CCC(C(=O)O)C(C(=O)NC2CCCCC2)C1 (configuration not stated) | i | . | 6 | 70* | .
O=C(c1ccccc1)N1CCN(C(=O)c2nn3c(C(F)(F)F)cc(-c4ccco4)nc3c2Br)CC1 | i | . | -9 | 69* | .
CCCN1C(=S)c2ccccc2C1c1ccccc1 (configuration not stated) | i | . | 4 | 6 | .
COc1ccc(C2CC(=O)Oc3c(C(CCN4CCCC(C)C4)c4ccc(N(C)C)cc4)c(OC)cc(OC)c32)cc1 (configuration not stated) | i | -17 | 1 | 4 | 43*
Cc1ccc(C(=O)N2CCN(C)CC2)cc1[N+](=O)[O-] | i | . | 1 | -2 | .
Nc1nnc(-c2ccco2)s1 | i | -21 | 18 | 31 | -9
O=c1cc(CN2CCc3ccccc32)nc2sccn12 | i | 0 | 1 | 19 | -19
SMILES | PABP polyA inh | EBV gp42 block | PABP1 MLLE inh | eIF4H inh | eIF4E 4G PPI
Cc1oc(-c2ccc(Cl)cc2)cc1-c1nn2c(-c3ccoc3C)nnc2s1 | + | 9 | -18 | 85* | 4
CCCC(=O)N1CCC1(C)C(=O)NS(=O)(=O)c1ccc(C(C)(C)C)cc1 (configuration not stated) | . | . | -15 | . | .
CCCCCc1cc(=O)oc2c(C(CCN(CC)CC)c3cc(OC)c(OC)c(OC)c3)c(OC)cc(OC)c12 (configuration not stated) | i | -5 | -4 | -13 | -4
Cc1ccc(NC(=O)CSc2n[nH]c(-c3ccco3)n2)c(C)c1 | i | -19 | 6 | -6 | 2
O=C(O)CCc1ccc(-c2cccs2)o1 | + | -10 | 31 | 70* | -4
COc1ccc(CCn2c(-c3ccco3)nc3nc4ccccc4nc32)cc1 | + | -18 | -46 | 67* | -3
O=C(Nc1ccc(Cl)c(Cl)c1)Nc1nnc(-c2ccncc2)s1 | + | 83* | -6 | 74* | 38*
N#CC1=C(N)SC(N)=C(C#N)C1c1cccc(O)c1 | + | -71 | -72 | 74* | 1
CCC(=O)N=c1ccn(C2=Nc3ccccc3NC2=C(C#N)C#N)cc1 | + | -1 | 11 | 73* | -2
CC(=O)Nc1ccc(SCC(=O)c2cc(C)n(-c3ccccc3F)c2C)cc1 | i | -6 | 40* | 2 | -1
C/C(CC(=O)NC(C)(C)C)=N\NC(N)=S | i | 14 | 7 | -7 | -2
Cc1ccc(C)c(S(=O)(=O)N2CCCOC2CNC(=O)C(=O)NCc2ccncc2)c1 (configuration not stated) | i | 14 | -1 | -1 | -2
CCc1ccc(-c2nc(CS(=O)CC(=O)NCCCN3CCOCC3)c(C)o2)cc1 (configuration not stated) | i | . | 15 | -2 | .
COCCNC(=O)C1(C)CCN(C(=O)c2cc(C)nn2C(C)(C)C)C1 (configuration not stated) | . | . | -1 | . | .
COc1ccc(CC(=O)Nc2ccc(-c3nnc(-c4ccccc4)o3)cc2)cc1OC | i | -61 | -20 | -48 | 33*
NC(c1ccccc1)c1csc(NC(=O)NCC2CCCCC2)n1 (configuration not stated) | . | . | -8 | . | .
Cc1cc(-c2ccc(N3CCOCC3)cc2)nc2ccccc12 | i | 56* | 8 | -4 | 1
COc1ccc(/C=N/Nc2ccccn2)c(OC)c1OC | + | 2 | 2 | 1.9* | 1
O=c1c2c3c(sc2[nH]c(=S)n1Cc1ccco1)CCC3 | + | 16 | 5 | 81* | 30
COC(=O)c1ccccc1NC(=O)COC(=O)c1ccc(C)c(NC(=O)c2ccco2)c1 | i | -14 | -10 | -4 | 86*[fluorescence artefact?]
COc1ccccc1NC(=O)/C(C#N)=C/c1ccncc1 | i | . | 12 | 2 | .
CCn1c(COc2ccccc2C)nnc1SCC(=O)N1CCCCC1 | i | 3 | 2 | 8 | -11
COCCn1c(=NC(=O)c2ccc3c(c2)OCO3)c(C#N)cc2c(=O)n3cccc(C)c3nc21 | i | -41 | . | 3 | -1
CCOC(=O)c1ccc(N2N=C(C)/C(=C/C=C/c3ccco3)C2=O)cc1 | + | 0 | 5 | ? | 0
O=C(NC1(C(F)(F)F)NC(=O)N(Cc2ccco2)C1=O)c1cccs1 (configuration not stated) | + | -28 | 8 | 92* | 0
SMILES | PABP polyA inh | EBV gp42 block | PABP1 MLLE inh | eIF4H inh | eIF4E 4G PPI
COc1ccc(/C=C2\C(=O)ON=C2c2ccccc2)cc1 | i | . | 36 | -6 | .
COc1cccc(C2C3=C(N=c4s/c(=C\c5ccc(OCC(=O)O)cc5)c(=O)n42)c2ccccc2CC3)c1 (configuration not stated) | i | -1 | . | 62 | 40*
CCc1nnc(NC(=O)Cn2nc(-c3ccc(OC)c(OC)c3)ccc2=O)s1 | i | -21 | 1 | -10 | 9
CN(C)[C@@H]1C(=O)C(C(=O)NCN2CCCC2)=C(O)[C@@]2(O)C(=O)C3=C(O)c4c(O)cccc4[C@@](C)(O)C3CC12 (some centres not stated) | i | 71* | . | 96 | 64*
N#Cc1c2nc3ccccc3nc2n2cc(NC(=O)c3ccc(F)cc3)ccc12 | i | 106* | 37 | ? | 16
O=C(Nc1ccccc1)N1CCC(C(=O)N2CCN(c3ccccc3F)CC2)CC1 | i | -14 | 2 | -1 | -1
Cc1ccc(S(=O)(=O)CCSc2cccc(C(=O)O)c2)cc1 | i | . | 44* | 5 | .
CCOC(=O)c1sc(NC(=S)NC(=O)c2ccco2)nc1C | i | -19 | 41* | 4 | 2
